From PubChem BioAssay (Tox21) come the findings set out here.

The nature of experiment [1]: qHTS assay to identify small molecule antagonists of the retinoid acid receptor (RAR) signaling pathway - cell viability counter screen (AID 1159551). Also: nearly all actives have a fitted effect of over 35% in size. Also: potency is read from the fitted curve at half-maximal effect. The note with it: C3RL4 cells viability, ATP luminescence (CellTiter-Glo), 6 h; series mostly up to 92.4 µM. The gist of the method:
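Luminescent ATP quantitation (CellTiter-Glo) gave cell viability in C3RL4 cells exposed to test chemicals for 6 h at 37 C alongside 1 uM final retinol.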

Experiment [2] is described as follows: qHTS assay to identify small molecule antagonists of the estrogen related receptor (ERR) signaling pathway from Tox21 library - cell viability counter screen (AID 1224834). Also: nearly all actives have a fitted effect of over 30% in size. Also: potency is read from the fitted curve at half-maximal effect. The note with it: ERR reporter cells viability, CellTiter-Fluor, 17.5 h; series mostly up to 92.4 µM. The method, boiled down:
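Fluorescence from CellTiter-Fluor gives the viability read-out, taken 30 min after reagent addition. Before that, ERR cells seeded 6 h earlier were incubated with compounds for 17.5 h at 37 C.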
For orientation: In qHTS, concentration-response curves come from the screen itself.

A short description of experiment [3]: qHTS assay to identify small molecule antagonists of the estrogen related receptor (ERR) signaling pathway - cell viability counter screen (AID 1224818).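 Also: viability measured after 17.5 h of compound exposure.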 The note with it: ERR reporter cell line viability counter screen; series mostly up to 46.1 µM. The method, boiled down:
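Multiplexed counter screen to separate cytotoxic compounds from true ERR modulators. ERR cells received DMSO-dissolved compounds after a 6 h pre-incubation, were exposed 17.5 h at 37 C, then assayed with CellTiter-Fluor fluorescence.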

Experiment [4] can be described thus: qHTS assay to identify small molecule antagonists of the estrogen related receptor (ERR) signaling pathway (AID 1224819; also: nearly all actives have a fitted effect of over 50% in size; also: potency is read from the fitted curve at half-maximal effect). The note with it: ERR reporter cell line, luciferase inhibition; series mostly up to 46.1 µM. The method, boiled down: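 Seed ERR cells 2,000/well; rest 6 h at 37 C/5% CO2; pin compounds in DMSO; incubate 18 h at 37 C; add One-Glo; wait 30 min at room temperature; measure luminescence.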

The test system of experiment [5] is estrogen-related receptor alpha (ERRalpha) with PGC-1alpha coactivator, human. Description: qHTS assay to identify small molecule antagonists of the estrogen related receptor signaling pathway with the pleiotropic PPARgamma coactivator (PGC) (AID 1224821; calls by dose curve;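 also: lower luminescence signal means antagonism of PGC/ERR signalling; nearly all actives have a fitted effect of over 50% in size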). Particulars: ERR/PGC reporter cell line, luciferase, antagonist mode; series mostly up to 46.1 µM. The method, boiled down: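 Cells engineered for PGC/ERR signalling (line from NTP) were plated 6 h at 37 C/5% CO2, then exposed to DMSO-dissolved compound for 18 h at 37 C. Luciferase activity was read by One-Glo luminescence after 30 min at room temperature.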

Experiment [6] is described as follows: qHTS assay to identify small molecule antagonists of the estrogen related receptor signaling pathway with the pleiotropic PPARgamma coactivator (PGC) cell viability counter screen (AID 1224822). Particulars: ERR/PGC reporter cell line viability counter screen; series mostly up to 46.1 µM. The method, boiled down:
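Cells: PGC/ERR, 2,000/well, 1536-well format. Pre-incubation 6 h, 37 C/5% CO2. Compound exposure 17.5 h, 37 C. Detection: CellTiter-Fluor, 30 min, fluorescence.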

Experiment [7] can be described thus: qHTS assay to identify small molecule agonists of the retinoic acid receptor (RAR) signaling pathway (AID 1159553). Also: potency is read from the fitted curve at half-maximal effect. Particulars: C3RL4 RARE luciferase reporter, agonist, 6 h; series mostly up to 73.3 µM. The gist of the method: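 Luminescence from a RARE-driven luciferase reporter in C3RL4 cells served as the read-out, measured after 30 min with detection reagent at room temperature. Compounds in DMSO were applied for 6 hr at 37 C following overnight seeding.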

Experiment [8] is described as follows: qHTS assay to identify small molecule agonists of the estrogen related receptor (ERR) signaling pathway (AID 1224820). The note with it: ERR reporter cell line, luciferase agonist mode; series mostly up to 46.1 µM. The method, boiled down:
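ERR reporter cells (NTP line) plated 2,000/well, incubated 6 h at 37 C/5% CO2, then pinned with compounds in DMSO and held 18 h at 37 C. One-Glo added; luminescence read after 30 min at room temperature.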

Experiment [9] can be described thus: qHTS assay to identify small molecule agonists of the estrogen related receptor signaling pathway with the pleiotropic PPARgamma coactivator (PGC) (AID 1224823). The note with it: ERR/PGC reporter cell line, luciferase agonist mode; series mostly up to 46.1 µM. The method, boiled down: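 PGC/ERR reporter cells were seeded, rested 6 h at 37 C/5% CO2, then exposed to compounds in DMSO by pin transfer for 18 h at 37 C. Luciferase activity was read as luminescence after One-Glo reagent and 30 min at room temperature.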

Values joined by “and” are separate entries in the source; they are usually repeats but may differ in a detail not shown here. Equal entries are not always repeated. Records with an inconclusive call do not appear. Active and inactive are the calls of the source. Unless noted, calls follow the shape of the dose curve; as a rule, active = well fitted curve in the direction sought with a large enough effect in the repeat runs; inconclusive = weak or mixed curves; inactive = no such curve, though single readings can be large; an effect the other way counts as inactive or inconclusive.

Consider `CC(=O)O[C@]1(C(C)=O)CC[C@H]2[C@@H]3C[C@H](C)C4=CC(=O)CC[C@]4(C)[C@H]3CC[C@@]21C`, for which the Potency result in experiment [1] is “inactive”. For the same molecule, the Potency in experiment [2] is 61.1 µM (active).
With `NC(=Nc1ccccc1)Nc1ccccc1`, the Potency result in experiment [1], in experiment [3], in experiment [4], in experiment [5], in [6] and in experiment [2] was “inactive” in each case.
Turning to `Cc1ccc(S(=O)(=O)Oc2ccc(N=Nc3ccc(-c4ccc(N=Nc5c(O)ccc6cc(S(=O)(=O)O)cc(S(=O)(=O)O)c56)c(C)c4)cc3C)cc2)cc1`, the Potency in experiment [1] is 24.4 µM (active) and 20 µM (active); in experiment [2], 19.4 µM (active) and 17.8 µM (active). The Potency result in experiment [7] is “inactive”.
Take `CN(C)c1ccc2nc3ccc(=[N+](C)C)cc-3sc2c1`: the Potency in [1] was 13.1 µM (active) and 30.6 µM (active) and 23.7 µM (active); in [7] it was 2.94 µM (active) and 1.37 µM (active) and 1.68 µM (active); in experiment [2], 4.16 µM (active) and 6.11 µM (active) and 5.96 µM (active).
`CC[C@H]1CN2CCc3cc(OC)c(OC)cc3[C@@H]2C[C@@H]1C[C@H]1NCCc2cc(OC)c(OC)cc21`: in experiment [2], the Potency was 15.4 nM (active) and 84.1 nM (active).
As to `C=C(C)C1CC=C(C)C(OC(C)=O)C1` (stereo not given), the Potency result in experiment [1], in [7] and in [2] was “inactive” in each case.
With `Oc1c(Cl)cc(Cl)c(Cl)c1Cc1c(O)c(Cl)cc(Cl)c1Cl`, the Potency result in experiment [7] was “inactive”. Also, the Potency in experiment [2] is 13.6 µM (active) and 13.7 µM (active) and 8.41 µM (active).
Regarding `COC(=O)[C@H]1[C@H]2C[C@@H]3c4[nH]c5cc(OC)ccc5c4CCN3C[C@H]2C[C@@H](OC(=O)c2cc(OC)c(OC)c(OC)c2)[C@@H]1OC`, the Potency entry in experiment [1] and in [3] was “inactive” each time. In addition, the Potency in [4] is 21.1 µM (active). Further, the molecule was classed as inactive in experiment [8] and in [9].
